Bioassay records as filed in PubChem BioAssay.
Many of the other results were omitted from the sample, so hits are more common in it than they were.
DENV2 CPE: inhibitors of DENV2 cytopathic effect, primary screen, cell-based, plate reader, single concentration. DENV2-infected cells, cytopathic effect rescue. CPE inhibition, % at 9.99 µM. 350,000 tested, 1.7% active. AID 651640, 2012; in the data active means CPE inhibition above about 20%, passing the limit was not always enough; tested in BHK-21 cells;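 further: 0% = median of neutral control wells and 100% = median of positive control wells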
Rtt109 HAT inh: inhibitors of C. albicans Rtt109/Vps75 HAT, primary screen, biochemical, ThioGlo CoA-SH fluorescence, plate reader | Histone acetyltransferase RTT109 (Candida albicans (strain SC5314 / ATCC MYA-2876)), … | purified Rtt109/Vps75, 4 h | inhibition, % at 34.9 µM | 330,000 tested, 0.16% active;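 active means inhibition of at least 50% in every replicate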
Target sequence (Q5AAJ8 whole entry, looked up): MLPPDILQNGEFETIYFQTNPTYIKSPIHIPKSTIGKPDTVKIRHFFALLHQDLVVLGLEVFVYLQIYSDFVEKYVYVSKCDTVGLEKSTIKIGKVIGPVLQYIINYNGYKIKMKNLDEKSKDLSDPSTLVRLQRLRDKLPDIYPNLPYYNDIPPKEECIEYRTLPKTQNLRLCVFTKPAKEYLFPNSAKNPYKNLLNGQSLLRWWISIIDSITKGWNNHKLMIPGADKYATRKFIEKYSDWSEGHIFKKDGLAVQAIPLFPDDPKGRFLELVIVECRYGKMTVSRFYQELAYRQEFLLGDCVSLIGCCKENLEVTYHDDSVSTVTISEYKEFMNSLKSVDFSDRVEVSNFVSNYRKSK
N-glyco inh: increase of ERlucT glycosylation luciferase signal, primary screen, N-linked glycosylation inhibitor project, D54 ERlucT cells, luminescence, set 2 | D54 ERlucT glycosylation luciferase reporter, 24 h; percent of 100 nM tunicamycin response | 360,000 tested, 0.23% active | reporter increase, % at 12.5 µM | AID 588692, 2011;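 active means mean luciferase reporter signal, scaled so untreated is 0 and the glycosylation-blocking control 100, at or above a set limit in every replicate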;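 further: luciferase carries N-glycosylation sites so blocking glycosylation raises the light; 0% = median of neutral control wells and 100% = median of 100 nM tunicamycin wells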
PglD DTNB: C. jejuni PglD acetyltransferase inhibitors, primary screen, biochemical, DTNB colorimetric, single point; inhibition, % at 12.5 µM; UDP-N-acetylbacillosamine N-acetyltransferase PglD (Campylobacter jejuni); purified PglD enzyme, DTNB colorimetric CoA detection; AID 602405, 2012; 360,000 tested, 0.098% active; in the data active means inhibition above about 16%, passing the limit was not always enough
Starred values were filed as active, the others as inactive; ? = inconclusive; . = not tested or not shown; ! = a repeat was not active.

SMILES | DENV2 CPE | Rtt109 HAT inh | N-glyco inh | PglD DTNB
C[C@@H]1CN([C@@H](C)CO)C(=O)c2cc(NC(=O)CCC(F)(F)F)ccc2O[C@@H]1CN(C)C(=O)Nc1ccccc1 | 26* | . | . | 1
C[C@H]1CN([C@@H](C)CO)C(=O)c2cccc(NC(=O)C3CCOCC3)c2O[C@H]1CN(C)C(=O)Nc1ccc2c(c1)OCO2 | 37* | . | . | 2
CCC(=O)N(C)C[C@H]1Oc2cc(-c3ccccc3F)ccc2S(=O)(=O)N([C@H](C)CO)C[C@H]1C | 25*! | . | 3 | -2
CCC(=O)N1CCCCN2[C@@H](CO)[C@H](c3ccc(-c4ccc(F)cc4)cc3)[C@@H]2C1 | 25* | . | . | -1
CO[C@@H]1CN(C)C(=O)c2ccc(NC(C)=O)cc2OC[C@@H](C)N(C(=O)CN2CCOCC2)C[C@@H]1C | 28* | . | . | -3
CC(=O)N(C)C[C@H]1Oc2ncc(/C=C/c3ccccc3)cc2C(=O)N([C@H](C)CO)C[C@H]1C | 8 | . | . | -1
C[C@H](CO)N1C[C@H](C)[C@H](CN(C)C(=O)[C@@H]2CCCN2C)OCc2ccccc2-c2c(n(C)c3ccccc23)C1=O | -5 | . | . | 0
COC(=O)Cn1c(C(=O)N(C)C)cc2c1C[C@H]1CN(C(=O)c3ccccc3)[C@@](Cc3ccc(F)cc3)(C(=O)OC)[C@@H]21 | 63* | . | . | .
CCCNC(=O)[C@H]1[C@H](CO)[C@H]2Cn3c(cccc3=O)[C@@H]1N2Cc1cc(F)ccc1F | -7 | . | . | -1
Cc1ccc(S(=O)(=O)N(C)C[C@H]2Oc3ccc(NS(=O)(=O)c4ccc(Cl)cc4)cc3CC(=O)N([C@@H](C)CO)C[C@H]2C)cc1 | 27* | . | . | 2
CC(=O)N(C)C[C@@H]1[C@H](c2ccc(-c3cccnc3)cc2)[C@H](CO)N1C(=O)C1CC1 | -2 | . | . | .
C[C@@H]1CCCCO[C@H](CN(C)C(=O)CCC(F)(F)F)[C@@H](C)CN([C@H](C)CO)C(=O)c2cc(NC(=O)Nc3ccccc3)ccc2O1 | -1 | . | . | 2
Cn1c(=O)c2c(nc(NC3CCCCC3)n2CC(=O)C23CC4CC(CC(C4)C2)C3)n(C)c1=O | . | 57* | -4 | -2
C[C@@H]1CN([C@H](C)CO)C(=O)c2cc(NC(=O)CCC(F)(F)F)ccc2O[C@@H](C)CCCCO[C@H]1CN(C)C(=O)Cc1ccccc1 | -6 | . | . | -2
O=C1N(Cc2ccccc2)Cc2ccccc2[C@@H]2OC(c3ccc(OCCCO)cc3)=N[C@]12Cc1ccccc1 | 26* | . | . | .
C[C@@H]1CN([C@@H](C)CO)C(=O)c2cc(NC(=O)Cn3cnnn3)ccc2O[C@@H]1CN(C)Cc1ccc(Cl)c(Cl)c1 | 52* | . | . | 2
C[C@@H]1CN([C@H](C)CO)C(=O)c2cc(NS(=O)(=O)c3ccccc3)ccc2O[C@@H](C)CCCCO[C@H]1CN(C)Cc1ccncc1 | 6 | . | . | 3
C[C@H](CO)N1C[C@H](C)[C@H](CN(C)C(=O)Cc2ccccn2)Oc2ncc(C#C[C@@H](C)O)cc2C1=O | 1 | . | . | 1
C[C@H]1CN([C@@H](C)CO)C(=O)Cc2cc(NC(=O)CCCCCC(=O)Nc3ccccc3N)ccc2O[C@H]1CN(C)Cc1ccc(C(F)(F)F)cc1 | 80* | . | . | 1
Cc1ccc(S(=O)(=O)N(C)C[C@@H]2OCCCC[C@@H](C)Oc3ccc(NS(=O)(=O)c4ccc(Cl)cc4)cc3C(=O)N([C@H](C)CO)C[C@@H]2C)cc1 | ? | . | . | 3
CO[C@H]1CN(C)C(=O)c2ccc(NC(=O)c3cnccn3)cc2OC[C@@H](C)N(CC2CC2)C[C@@H]1C | 22* | . | . | .
COc1ccc(NC(=O)N(C)C[C@@H]2Oc3ncc(C#CC(C)C)cc3C(=O)N([C@@H](C)CO)C[C@@H]2C)cc1 | 53* | . | . | -3
Cc1ccc(NC(=O)CSc2nsc(SCC(=O)Nc3ccc(C)cc3C)c2C#N)c(C)c1 | -8 | -7 | 30* | .
C[C@@H]1CCCCO[C@@H](CN(C)S(=O)(=O)c2cccs2)[C@@H](C)CN([C@@H](C)CO)C(=O)c2cc(NC(=O)NC3CCCCC3)ccc2O1 | 2 | . | . | -1
CC(C)NC(=O)N(C)C[C@@H]1Oc2ccc(NC(=O)Cc3ccccc3)cc2C(=O)N([C@@H](C)CO)C[C@H]1C | -3 | . | . | -3
SMILES | DENV2 CPE | Rtt109 HAT inh | N-glyco inh | PglD DTNB
Cc1noc(C)c1NC(=O)Nc1cccc2c1O[C@H](CN(C)S(=O)(=O)c1cn(C)cn1)[C@@H](C)CN([C@@H](C)CO)C2=O | -5 | . | . | -3
O=C(/C=C/c1ccncc1)c1ccc2c(c1)OCCO2 | 7 | 18 | 70* | .
O=C(C[C@@H]1CC[C@H]2[C@@H](COC[C@@H](O)CN2C(=O)C2CC2)O1)NCc1ccccc1Cl | -8 | . | . | 2
CC(C)C#Cc1cnc2c(c1)C(=O)N([C@@H](C)CO)C[C@H](C)[C@H](CN(C)C(=O)Nc1cc(F)ccc1F)O2 | -1 | . | . | 2
C[C@@H](O)C#Cc1ccc2c(c1)O[C@H](CN(C)C(=O)CC1CC1)[C@@H](C)CN([C@@H](C)CO)S2(=O)=O | 0 | . | . | 1
COCC(=O)Nc1ccc2c(c1)OC[C@@H](C)N(C(=O)c1ccncc1)C[C@@H](C)[C@H](OC)CN(C)C2=O | 32* | . | . | -2
C[C@H](CO)N1C[C@H](C)[C@@H](CN(C)Cc2ccncc2)OCCCC[C@H](C)Oc2ccc(N(C)C)cc2C1=O | 31* | . | . | 2
COc1ccccc1-c1cn(CC[C@@H]2CC[C@H](NC(=O)Cc3ccccn3)[C@H](CO)O2)nn1 | 40* | . | . | -5
O=C(CSc1nc(=O)n2ccccc2n1)N1N=C(c2cccs2)CC1c1ccc(F)cc1 (stereo not drawn) | 60* | 6 | -2 | 3
C[C@H](CO)N1C[C@H](C)[C@H](CN(C)S(=O)(=O)c2cccs2)OCCCC[C@H](C)Oc2ccc(NC(=O)C3CCCCC3)cc2C1=O | 2 | . | . | 4
COc1ccc2c3c(n(C)c2c1)[C@H](CO)N(C(=O)Cc1ccccn1)CC31CN(CC2CCCCC2)C1 | 7 | . | . | .
COc1cccc(-c2ccc([C@@H]3[C@@H](CO)N4CCCCN(CC5CC5)C[C@H]34)cc2)c1 | 43* | . | . | 8
COc1ccc(S(=O)(=O)N(C)C[C@@H]2Oc3c(NC(=O)c4cnccn4)cccc3C(=O)N([C@H](C)CO)C[C@H]2C)cc1 | 3 | . | . | 2
COC(=O)N/N=C/c1cccs1 | 8 | 15 | 2 | .
COc1ccc(NC(=O)Nc2nnc(-c3cccs3)s2)cc1 | -2 | 62* | -1 | .
CCCC#Cc1ccc([C@H]2[C@H]3CN(C(=O)c4ccccc4)CC(=O)N3[C@H]2CO)cc1 | 2 | . | . | .
CN(CC(=O)Nc1ccc(F)cc1)C(=O)CCc1nc2sc3c(c2c(=O)[nH]1)CCCC3 | 19 | 5 | 0 | 0
Cc1noc(C)c1S(=O)(=O)Nc1ccc2c(c1)C(=O)N([C@H](C)CO)C[C@@H](C)[C@@H](CN(C)Cc1ccc(C(=O)O)cc1)OCCCC[C@@H](C)O2 | 38* | . | . | 16
Cc1cccn2c(=O)c3cc(C(=O)N4CCCCC4)sc3nc12 | -6 | -47 | 34* | 3
